SMN2 splice up: SMN2 splice variant enhancement; HEK293 SMN2-luciferase splicing reporter, luminescence, 30-36 h; 2.8% of 210,000 active; Potency, µM (top dose mostly 46.1 µM), inactives show at the highest dose activity change, positive = activation, usual class: activators; also: % of control where 0% means no effect; nearly all actives have a fitted effect of over 55% in size
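HEK293 cells carry an SMN2 […]–luciferase reporter in which exon 7 inclusion puts luciferase in frame. Cells were plated 10-12 h before compound addition, then incubated 30-36 h at 37C. ONE-Glo luminescence was read; sodium butyrate at 4.5 mM final served as control.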
Rab9 promoter act: Rab9 promoter activation; Huh7 Rab9 promoter-luciferase reporter, luminescence, 24 h; Potency, µM (doses to about 9.22 µM), for inactives: at the highest dose activation, negative = inhibition, usual class: activators; 2.8% of 320,000 active; AID 485297; also: % of control where 0% means no effect; nearly all actives have a fitted effect of over 60% in size
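Luminescence read-out: Huh7 cells stably expressing Rab9-luciferase, treated 24 h with compound at 37 °C, then lysed with luciferase reagent for 10 min at ambient before reading.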
NPC1 promoter act: activators of NPC1 promoter. Huh7 NPC1 promoter luciferase reporter, 24 h. Potency, µM (doses to about 9.22 µM), inactives show top-dose activation, actives largely listed as activators. 2.4% of 320,000 active. AID 485313; also: % of control where 0% means no effect; nearly all actives have a fitted effect of over 60% in size
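Luciferase expression driven by the NPC1 promoter was measured in stably transfected Huh7 cells after a 24 h compound incubation, using a luciferase reagent and a luminescence read.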
ELG1 genotox: genotoxicity induction in ELG1-luciferase HEK293T cells. HEK293T ELG1-luciferase reporter, luminescence, 16 h. AID 504466. Potency, µM (series often up to 46 µM), without a hit: at the top dose activity change, positive = activation, usual class: activators. 1.3% of 330,000 active; also: % of control where 0% means no effect; nearly all actives have a fitted effect of over 60% in size
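ELG1-luciferase HEK293T cells, 2,000/well; compound pinned in; 16 hr, 37 °C, 5% CO2; ONE-Glo, 30 min RT; luminescence on CCD imager.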
FLuc counter: counter-screen for miR-21 project: firefly luciferase inhibitors or activators; purified FLuc, Km substrates, luminescence inhibition; 6.9% of 360,000 active; Potency, µM (top dose mostly 57.5 µM), for the others: at the highest dose activity change, negative = inhibition, actives largely listed as inhibitors;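 also: plate controls were vehicle for no effect and reference inhibitor for full effect; nearly all actives have a fitted effect of over 55% in size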
Target sequence (P08659 whole entry, looked up): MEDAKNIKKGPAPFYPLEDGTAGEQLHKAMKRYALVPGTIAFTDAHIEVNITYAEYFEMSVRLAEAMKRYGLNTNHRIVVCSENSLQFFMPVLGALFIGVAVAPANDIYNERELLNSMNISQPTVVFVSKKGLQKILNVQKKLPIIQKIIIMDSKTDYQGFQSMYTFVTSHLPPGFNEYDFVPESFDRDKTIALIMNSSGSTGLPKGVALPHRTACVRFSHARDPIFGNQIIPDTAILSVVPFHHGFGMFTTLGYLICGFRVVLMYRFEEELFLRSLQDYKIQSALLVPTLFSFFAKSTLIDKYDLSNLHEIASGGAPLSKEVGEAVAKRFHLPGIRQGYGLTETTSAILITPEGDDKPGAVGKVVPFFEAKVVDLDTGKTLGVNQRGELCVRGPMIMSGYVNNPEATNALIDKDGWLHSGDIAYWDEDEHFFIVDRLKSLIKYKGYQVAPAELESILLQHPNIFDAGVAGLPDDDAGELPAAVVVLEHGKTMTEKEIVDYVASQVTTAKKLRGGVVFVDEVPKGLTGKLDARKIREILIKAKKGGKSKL
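Biochemical qHTS of compounds, final roughly 60 µM downward over six points, against 10 nM purified firefly luciferase using Km concentrations of substrates (10 uM D-luciferin, 10 uM ATP) in Tris acetate pH 7.5 buffer; luminescence output.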
* = called active by the depositor; ? = inconclusive; · = not tested or not shown; ! = not confirmed by another sample; [ ] = another dose, or the depositor's remark. A selection: hits, their analogues and other compounds. The true share with any hit is near 7.5%. Calls follow the shape of the dose curve; as a rule, active = well fitted curve in the direction sought with a large enough effect; inconclusive = small, poorly fitted or top-dose-only effect, or another doubt; inactive = no such curve, though single readings can be large; an effect the other way counts as inactive or inconclusive. Potency is read from the fitted curve at half-maximal effect.

SMILES	SMN2 splice up	Rab9 promoter act	NPC1 promoter act	ELG1 genotox	FLuc counter
CC1CCN(S(=O)(=O)c2ccc3nc(NCc4ccc(N(C)C)cc4)ccc3c2)CC1	·	·	·	·	-8.0%
O=C(CNC(=O)c1ccc(-c2ccccc2)cc1)OCc1ccc(Br)cc1	3.55µM*	28.2%	16.2%	11.4%	21.3µM*
CCCCNc1c(-c2ccc(SC(C)CC)cc2)nc2ccccn12 (centres undefined)	·	3.55µM*	3.55µM*	-6.7%	1.35µM*
Cc1sc(NC(=S)NC(=O)C(C)(C)C)c(C(N)=O)c1C	?	?	?	?	4.78µM*
CCOc1ccccc1N1CCN(C(=O)CNC(=O)c2ccccc2F)CC1	·	2.9%	1.0%	2.5%	-1.8%
Cc1cc2nc(-c3ccc(SCC(=O)N4CCc5ccccc54)nc3)[nH]c2cc1C	2.51µM*	0.501µM*	1.12µM*	?	0.135µM*
O=C(Nc1ccc(NC(=O)c2cccs2)cc1Cl)c1ccco1	·	?	?	?	-5.0%
CCCCn1nnc(NC(=O)c2ccc(-c3cccc(Cl)c3)o2)n1	-9.9%	10.9%	14.0%	0.1%	?
COc1ccc(-n2nc(C(=O)NCC(=O)N3CCN(c4ccccn4)CC3)c3ccccc3c2=O)cc1	?	?	?	1.6%	1.2µM*
COc1ccccc1CCCNC(=O)C1CCC(=O)N(Cc2ccccc2F)C1 (centres undefined)	·	3.98µM*	2.82µM*	?	21.3µM*
O=C(CSc1nnc(-c2ccc(O)cc2)o1)N1CCOCC1	5.4%	?	23.0%	8.9%	?
Cc1ccc(Nc2nc(-c3ccc(C)cc3)c(CC(=O)O)s2)cc1	-7.7%	-0.6%	1.7%	3.9%	?
Cc1nc(N/N=C\c2ccc3c(c2)OCO3)sc1C	·	0.316µM*	1.58µM*	?	1.9µM*
COc1cccc(OC)c1C(=O)Nc1nnc(-c2ccc(F)cc2)s1	·	11.1%	0.7%	1.9%	-26.7%
Cc1cccc(-c2nnc(SCc3ccccc3)o2)c1	?	?	?	?	10.7µM*
CCOc1ccc(NC(=O)c2cc3ccccc3cc2O)cc1	·	2.82µM*	?	?	0.757µM*
C=CCNc1nc(-c2ccccc2)c(C(=O)OCC)cc1C#N	-4.1%	-7.6%	-15.5%	-3.6%	0.3%
O=C(COC(=O)CC(NC(=O)c1ccccc1Cl)c1ccccc1)Nc1cccc(F)c1 (centres undefined)	3.1%	-1.3%	-0.8%	-0.7%	-16.7%
COc1cccc(CN2CCSCC2)c1	0.3%	-1.9%	-3.9%	-0.2%	4.6%
CCn1cc(C=C2C(=O)c3ccccc3C2=O)c2ccccc21	9.7%	-2.1%	1.3%	?	6.01µM*
COC(=O)c1sc(NC(=S)NC(=O)c2ccccc2F)nc1C	-15.5%	1µM*	?	?	8.49µM*
NC(=O)CC[C@H](NC(=O)[C@H](Cc1ccccc1)n1c(=O)[nH]c2ccccc2c1=O)C(=O)N1CCC[C@H]1C(=O)O	·	-4.8%	0.7%	-1.9%	-4.4%
CCOC(=O)c1nnc(-c2ccccc2)o1	-7.6%	0.7%	1.7%	0.2%	-5.2%
CCOc1ccc(CCNC(=O)c2ccc(CS(=O)Cc3cccc(Cl)c3)o2)cc1 (centres undefined)	·	-1.0%	-4.4%	-4.4%	16.9µM*
COc1ccc(OC)c(/C=N\NC(=O)c2cc3c(ccc4ccccc43)o2)c1	·	4.1%	2.0%	-8.8%	-14.2%
SMILES	SMN2 splice up	Rab9 promoter act	NPC1 promoter act	ELG1 genotox	FLuc counter
COc1cc(/C=C2\SC(=Nc3ccccc3OC)NC2=O)ccc1O	·	-0.4%	-23.6%	0.4%	?
COc1ccc(CCNC(=O)c2ccccc2)cc1	·	27.2%	25.7%	8.3%	?
Cc1ccc(NC(=O)/C(C#N)=C/c2ccc(-c3ccc(Cl)c(C(=O)O)c3)o2)cc1C	-5.9%	·	·	·	3.79µM*
CCOCC(=O)Nc1cc(C(=O)NCCc2ccccc2)ccc1Cl	·	2µM*	1µM*	?	-14.7%
Cc1nc(N2CCOCC2)c(C#N)c(C)c1Br	-19.0%	-4.7%	1.1%	-2.6%	1.1%
O=C(CSc1nnc(NC(=O)c2ccccc2Cl)s1)Nc1ccc2c(c1)oc1ccccc12	35.5µM*	?	3.55µM*	?	0.953µM*
Cc1ccc2nc(C)cc(N/N=C/c3cccnc3)c2c1	·	-3.6%	0.4%	1.9%	-0.3%
COc1cc(C)ccc1OCc1cc(C(=O)N(C)CCCN2CCOCC2)no1	·	2.51µM*	2.82µM*	18.3µM*	12µM*
Cn1c(CNS(=O)(=O)c2ccc(Cl)cc2)cc(=O)n(C)c1=O	·	-6.4%	-1.3%	0.0%	1.3%
C=CCS/C(=N\n1cnc2ccccc2c1=O)N(CC)CC	-3.7%	0.8%	5.8%	3.6%	2.1%
COc1cc(Cl)c(C)cc1NC(=O)c1sc2nc(C)cc(C)c2c1N	5.8%	·	·	·	0.5%
